Experimental data: PubChem BioAssay (NCATS)
Records with an inconclusive call do not appear. Entries that show only a call come without a potency. Active and inactive are the calls of the source. The call rests on the fitted dose curve; in most records, active means well fitted cell-killing curve with a large enough effect; inconclusive means small, poorly fitted or top-dose-only effect; inactive means flat fitted curve, though single readings scatter.

Experiment: Cellular viability qHTS for adrenocortical cancer (ACC) cell line NCI-H295R (AID 1963990); further: nearly all actives have a fitted effect of over 60% in size
Conditions: CellTiter-Glo ATP luminescence, 48 h; series mostly up to 46.1 µM
Source text: PI: Naris Nilubol, MD Surgical Oncology Program, National Cancer Institute (NCI) National Institute of Health (NIH), Bethesda, Maryland Adrenocortical cancer (ACC) is a rare malignancy with poor survival outcomes and few treatment options. Currently, mitotane is the only FDA-approved therapy for ACC. Although adjuvant radiation therapy is rarely utilized, it has the potential to improve survival in select cases. Through a quantitative high-throughput drug screen (qHTS), we identified auranofin (AF), a thioredoxin reductase (TXNRD) inhibitor, as a promising candidate drug. This study aims to evaluate whether AF can enhance the efficacy of radiation therapy in the treatment of ACC. Two human ACC cell lines, SW-13 and NCI-H295R, were screened using the National Center for Advancing Translational Sciences (NCATS) Pharmaceutical Collection (NPC) and the Mechanism Interrogation PlatE (MIPE) library (~4,991 compounds). CellTiter-Glo (Cat # G7570, Promega, Madison, WI) was utilized to measure cell viability. Described herein are the results of the corresponding viability assay.
PROTOCOL TABLE (as described by Inglese J, Shamu CE and Guy RK. 2007) SEQUENCE No. (e.g., 1, 2, 3, etc.); […] (e.g., Cells, Incubation, Reagent, etc.); VALUE; DESCRIPTION. 1; Cells; 5 uL; white, solid-bottom, 1536-well tissue-culture treated plates. 2; Time; overnight culture at 37C with 5% CO2. 3; Compounds and control; 23 nL; Kalypsis pin tool (Wako USA) equipped with a 1536-well pin head to transfer to the assay plates. 4; Time; 48 hours; 37C with 5% CO2. 5; Reagent; 4 uL; CellTiter-Glo luminescent substrate mix. 6; Time; 20 min at room temperature. 7; Detection; Luminescence; ViewLux plate reader NOTES (numbers refer to Sequence numbers above) 1. NCI-H295R cells were harvested from a T175 flask and resuspended in ITS-supplemented DMEM serum-free medium at a concentration of 300 000 cells/mL. Then 5 uL of resuspended cells were dispensed into each well of white, solid-bottom, 1536-well tissue-culture-treated plates using a multidrop combi dispenser. The plates were covered with stainless steel gasket lids. 2-3. The plates were cultured overnight at 37C with 5% CO2. Twenty-three nL of compounds (eight selected concentrations from the NPC / MIPE) or positive control (10 mM stock of bortezomib) in DMSO was transferred to each well of the assay plate using a pin tool (Kalypsys, San Diego, CA, USA). The final concentration of the compounds in the 5 uL assay volume ranged from 0.5 nM to 46 uM. 4-6. After 48 hours of incubation at 37C and 5% CO2, 4 uL of CellTilter-Glo luminescent substrate mix (Promega, Madison, WI, USA) was added to each well. Then the plates were incubated for 20 minutes at room temperature. 7. After incubation, luminescence was measured using a ViewLux plate reader (PerkinElmer, Waltham, MA, USA) with a clear filter was used to measure the number of metabolically competent cells. To determine compound activity in the qHTS assay, the titration-response data for each sample was plotted and modeled by a four-parameter logistic fit yielding IC50 and efficacy (maximal response) values. Raw plate reads for each titration point were normalized relative to positive control ([…], 100% inhibition) and DMSO-only wells (basal, 0%). REFERENCES: Inglese J, Shamu CE and Guy RK, Reporting data from high throughput screening of small molecule libraries, Nature Chemical Biology, 2007, 3(8): 438-441. doi.org/10.1038/nchembio0807-438.

SMILES	Potency	activity change, negative = viability loss
O=C(Nc1cccnc1)N1CCC(Cc2cccc(Oc3ccc(C(F)(F)F)cn3)c2)CC1	17.8 µM (active)	
Cc1ccc(C(=O)Nc2cccc(C(F)(F)F)c2)cc1Nc1nc(-c2cccnc2)nc2c1cnn2C	3.16 µM (active)	
Cn1c2ccccc2c2c3c(c4c5ccccc5n(CCC#N)c4c21)CNC3=O	3.55 µM (active)	
COc1cc2c(cc1OC)CC(=O)N(CCCN(C)C[C@H]1Cc3cc(OC)c(OC)cc31)CC2	inactive	
O=C(O)c1c(Cl)c(Cl)c(Cl)c(Cl)c1-c1c2cc(I)c(=O)c(I)c-2oc2c(I)c(O)c(I)cc12	14.1 µM (active)	
CC(=O)N(O)CCCCCNC(=O)CCC(=O)N(O)CCCCCNC(=O)CCC(=O)N(O)CCCCCN	inactive	
COc1ccc2c(c1OC)C(=O)OC2[C@H]1c2c(cc3c(c2OC)OCO3)CCN1C (stereo not given in full)	25.1 µM (active)	
NCc1ccccc1Sc1ccccc1CO	inactive	
CCCCCN(C)CCC(O)(P(=O)(O)O)P(=O)(O)O		-3.37% [at 3.81 µM] (inactive)
O=C(O)c1ccccc1C(=O)Nc1ccc(S(=O)(=O)Nc2nccs2)cc1	inactive	
C[C@@H](c1ncncc1F)[C@](O)(Cn1cncn1)c1ccc(F)cc1F	inactive	
CC1(C)CN(C(=O)c2ccc(-c3cccc4nc(NC(=O)C5CC5)nn34)cc2)C1	inactive	
CCN1CCN(Cc2ccc(Nc3ncc(F)c(-c4cc(F)c5nc(C)n(C(C)C)c5c4)n3)nc2)CC1	4.47 µM (active)	
C=CC(=O)Nc1ccc2ncnc(Nc3ccc(OCc4cccc(F)c4)c(Cl)c3)c2c1	6.31 µM (active)	
C[C@]12CC[C@@H]3c4ccc(O)cc4CC[C@H]3[C@@H]1CCC2=O	inactive	
CC(C)C[C@@H](N)C(=O)O	inactive	
Oc1ccc(C2=Cc3ccc(O)cc3OC2)cc1	11.2 µM (active)	
COc1cc2c(cc1OC(C)C)[C@H](c1ccc(Cl)cc1)N(c1ccc(N(C)CC3CCC(N4CCN(C)C(=O)C4)CC3)cc1)C(=O)C2 (stereo not given in full)	22.4 µM (active)	
O=C(CCNC(=O)c1ccc(OC(F)(F)F)cc1)N[C@@H]1CCCc2ccccc21	inactive	
O=c1[nH]c(=O)c2ccccc2o1	inactive	

SMILES	Potency	activity change, negative = viability loss
COc1cc(C(=O)N2CCCCCCC2)cc(OC)c1OC	inactive	
CNC(=O)c1c(F)cccc1Nc1nc(Nc2cc3c(cc2OC)CCN3C(=O)CN(C)C)nc2[nH]ccc12	1.12 µM (active)	
Cc1cn([C@H]2C=C[C@@H](CO)O2)c(=O)[nH]c1=O	inactive	
CC(C)(C)NC(=O)[C@H]1CC[C@H]2[C@@H]3CC[C@H]4NC(=O)C=C[C@]4(C)[C@H]3CC[C@]12C	inactive	
CO/N=C(/C(=O)N[C@@H]1C(=O)N2C(C(=O)[O-])=C(C[n+]3ccn4ncccc43)CS[C@H]12)c1nsc(N)n1	inactive	
CCc1cc(Cl)c(OC)c(C(=O)NC[C@@H]2CCCN2CC)c1O	inactive	
Cn1cc[nH]c1=S	inactive	
C#CC(C)(CC)OC(=O)c1ccccc1C(=O)O (stereo not given)	inactive	
CC(=O)CC(c1ccccc1)c1c(O)c2ccccc2oc1=O (stereo not given)	inactive	
CSc1cccc(Nc2ncc3cc(-c4c(Cl)cccc4Cl)c(=O)n(C)c3n2)c1	inactive	
OC(CCN1CCCCC1)(c1ccccc1)C1CC2C=CC1C2 (stereo not given)	inactive	
CN[C@@H](C)[C@H]1[C@H](O)C[C@@]2(C)[C@@H]3CC[C@H]4C(C)(C)[C@@H](NC)CC[C@@]45C[C@@]35CC[C@]12C		-14.8% [at 9.17 µM] (inactive)
NC(CS)C(=O)O (stereo not given)	inactive	
COCCOC(=O)C1=C(C)NC(C)=C(C(=O)OC(C)C)C1c1cccc([N+](=O)[O-])c1 (stereo not given)	inactive	
Nc1c2c(nc3c1CCC3)CCCC2	inactive	
CCCCOc1ccc(C(=O)CCN2CCCCC2)cc1	8.2 µM (active)	
NCCc1ccn[nH]1	inactive	
O=c1cc[nH]c(=O)[nH]1	inactive	
C=C1C(=O)OC(CCCCCCCC)C1C(=O)O (stereo not given)	inactive	
Cc1cc(NC(=O)C2=C(O)c3ccccc3S(=O)(=O)N2C)no1	inactive	
